Experimental data published in PubChem BioAssay (Tox21).
Results filed as inconclusive are left out. Some structures have more than one record in an assay (separate samples or runs), and their calls can disagree. Activity calls are given as the source filed them. Calls come from the whole dose curve.

Target: Acetylcholinesterase (Homo sapiens) (UniProt P22303)
Test: Acetylcholinesterase (AChE) small molecule antagonists: fluorescence cell-based qHTS assay (AID 1347398); note: nearly all actives have a fitted effect of over 50% in size
Conditions: SH-SY5Y cells; Potency: AChE activity; outcome: AChE activity; series mostly up to 115 µM; activity change, negative = inhibition: at the top concentration
Text: National Center for Advancing Translational Sciences [NCATS]
Division of Preclinical Innovation [DPI]
U.S. Environmental Protection Agency [EPA]
National Institutes of Environmental Health Sciences [NIEHS]
National Toxicology Program [NTP]
U.S. Food and Drug Administration [FDA]
Acetylcholinesterase (AChE) is the primary cholinesterase in the body that hydrolyzes a key neurotransmitter, acetylcholine. Inhibition of AChE activity can lead to neurotoxicity. Known inhibitors of AChE include organophosphorous pesticides (OP), chemical warfare agents, drugs, and various phytochemicals.
A homogenous cell-based assay using Amplitetrade mark Fluorimetric Acetylcholinesterase Assay Kit *Green Fluorescence* (AAT Bioquest, Sunnyvale, CA) was used to evaluate the chemicals in the Tox21 10K library that inhibit AChE activity. The assay uses Thiolite Green to quantify the thiocholine produced from the hydrolysis of acetylthiocholine by AChE from the SH-SY5Y cells. AChE can hydrolyze acetylthiocholine to create thiocholine. Thiolite Green is fluorescent when reacting with thiocholine. It has spectral properties similar to those of fluorescein. The fluorescence intensity of Thiolite Green is used to measure AChE activity. Its signal can be easily read by a fluorescence microplate reader at Ex/Em = 490/520 nm.
Tox21 Assay Protocol Summary:
For cell-based AChE assay, 2,000 SH-SY5Y cells in 4 uL/well were dispensed into black, clear-bottom 1536-well plates using a Multidrop Combi (Thermo Scientific) dispenser. The assay plates were incubated overnight at 37 C to allow cells to attach to the wells, followed by the transfer of 23 nL compound or DMSO (vehicle control) by a Pintool station (Wako Automation, CA). The plates were incubated for 30 min at 37 C and 5% CO2, followed by the addition of 4 uL of detection cocktail solution (ThioliteGreen, acetylthiocholine) into each well using Flying Reagent Dispenser (Beckman Coulter, CA) and then following 40 min incubation at room temperature. Fluorescent intensity (Ex/Em = 490/520 nm) was measured using an Envision plate reader (PerkinElmer, MA).
% is set by controls: 0 for no effect and ±100 for the full control effect; potency is the fitted concentration of half-maximal effect.

Acetylcholinesterase (Homo sapiens), sequence (P22303 whole entry, looked up): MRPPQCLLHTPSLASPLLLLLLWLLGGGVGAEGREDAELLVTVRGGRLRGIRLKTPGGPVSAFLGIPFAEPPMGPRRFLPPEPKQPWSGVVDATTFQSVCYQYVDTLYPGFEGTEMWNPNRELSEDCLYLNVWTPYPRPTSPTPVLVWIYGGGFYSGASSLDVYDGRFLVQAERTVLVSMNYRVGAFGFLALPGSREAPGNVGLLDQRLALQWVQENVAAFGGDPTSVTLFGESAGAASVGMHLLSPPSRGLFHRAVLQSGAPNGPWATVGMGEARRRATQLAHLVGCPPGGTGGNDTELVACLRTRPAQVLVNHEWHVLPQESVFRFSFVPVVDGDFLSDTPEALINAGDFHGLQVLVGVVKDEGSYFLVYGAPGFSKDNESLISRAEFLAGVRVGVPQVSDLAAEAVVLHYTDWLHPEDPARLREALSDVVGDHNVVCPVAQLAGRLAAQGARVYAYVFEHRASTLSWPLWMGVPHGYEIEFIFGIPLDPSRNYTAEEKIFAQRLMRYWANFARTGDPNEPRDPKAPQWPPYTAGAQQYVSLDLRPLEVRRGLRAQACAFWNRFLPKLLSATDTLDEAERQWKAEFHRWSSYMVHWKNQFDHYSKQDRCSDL

| Compound | activity change, negative = inhibition | Potency |
| --- | --- | --- |
| C[C@@H]1CC[C@@]2(OC1)O[C@H]1C[C@H]3[C@@H]4CC[C@H]5C[C@@H](O)CC[C@]5(C)[C@H]4CC(=O)[C@]3(C)[C@H]1[C@@H]2C | -1.2% [at 10.5 µM] (inactive) | – |
| CNC(=O)c1cc(Oc2ccc(NC(=O)Nc3ccc(Cl)c(C(F)(F)F)c3)cc2)ccn1 | 10.8% [at 53.7 µM] (inactive) | – |
| CCOC(=O)[C@H](CCc1ccccc1)N[C@@H](C)C(=O)N1C(=O)N(C)C[C@H]1C(=O)O | 0.806% [at 53.7 µM] (inactive) | – |
| COC(=O)CCCCCCCC(=O)OC | 2.89% (inactive) | – |
| O=C1OC(=O)c2c(Cl)c(Cl)c(Cl)c(Cl)c21 | – | inactive |
| CCCC(C)=O | – | inactive |
| CCOC(=O)O[C@]1(C(=O)OCCl)CC[C@H]2[C@@H]3CCC4=CC(=O)C=C[C@]4(C)[C@H]3[C@@H](O)C[C@@]21C | 9.82% [at 53.7 µM] (inactive) | – |
| N[C@@H](Cc1c[nH]c2ccc(O)cc12)C(=O)O | – | inactive |
| Cc1ccc2c(c1)C(=O)c1ccccc1C2=O | -8.49% (inactive) | – |
| O=S1(=O)OC(c2ccc(O)cc2)(c2ccc(O)cc2)c2ccccc21 | – | inactive |
| Nc1ncnc2nc[nH]c12 | – | inactive |
| C=CC(=O)OCCCCCCOC(=O)C=C | – | inactive |
| O=C(O)c1cc2ccccc2nc1C(=O)O | 6.21% (inactive) | – |
| OC[C@H]1O[C@@H]2O[C@H]3[C@H](O)[C@@H](O)[C@@H](O[C@H]4[C@H](O)[C@@H](O)[C@@H](O[C@H]5[C@H](O)[C@@H](O)[C@@H](O[C@H]6[C@H](O)[C@@H](O)[C@@H](O[C@H]7[C@H](O)[C@@H](O)[C@@H](O[C@H]1[C@H](O)[C@H]2O)O[C@@H]7CO)O[C@@H]6CO)O[C@@H]5CO)O[C@@H]4CO)O[C@@H]3CO | – | inactive |
| CNC(=O)c1ccccc1 | 4.99% (inactive) | – |
| CCC/C=C(\C=O)CC | 0.353% (inactive) | – |
| CCCCC(CC)COC(=O)CCCCC(=O)OCC(CC)CCCC (stereo not given) | – | inactive |
| CC(C)(c1ccccc1)c1ccccc1 | -6.31% (inactive) | – |
| CC(=O)Nc1ccc(N)cc1 | -2.14% (inactive) | – |
| CCN(CC)C(=O)c1cccc(C)c1 | – | inactive |

| Compound | activity change, negative = inhibition | Potency |
| --- | --- | --- |
| O=C(O)c1ccc(O)cc1O | -2.88% (inactive) | – |
| Cc1sccc1Br | 11.1% [at 53.7 µM] (inactive) | – |
| CC(C)(C)C1=CC(=O)C=C(C(C)(C)C)C1=O | -1.18% (inactive) | – |
| Cc1ccc(C(=O)Oc2ccc(C(O)CNC(C)(C)C)cc2OC(=O)c2ccc(C)cc2)cc1 (stereo not given) | -11.2% [at 53.7 µM] (inactive) | – |
| COC(=O)c1ccc(C)cc1C1=NC(C)(C(C)C)C(=O)N1 (stereo not given) | -3.74% (inactive) | – |
| CO/N=C(/C(=O)N[C@@H]1C(=O)N2C(C(=O)O)=C(Cn3nnc(C)n3)CS[C@H]12)c1csc(N)n1 | 0.752% [at 53.7 µM] (inactive) | – |
| CCc1nn(C2CCCCC2)c2cc(C3(C#N)CCC(C(=O)O)CC3)ccc12 (stereo not given) | 2.88% (inactive) | – |
| C=C(C)C(=O)NCCC[N+](C)(C)C | 0.18% (inactive) | – |
| Fc1c(F)c(F)c(Br)c(F)c1F | 2.58% (inactive) | – |
| CNC(=S)N(C)C | – | 32 µM (active) and inactive |
| CC1CCCC(=O)C1=O (stereo not given) | 1.37% (inactive) | – |
| CCCCCC/C(C=O)=C\c1ccccc1 | – | inactive |
| COc1cccc(OC)c1C(=O)N[C@@H]1C(=O)N2[C@@H]1SC(C)(C)[C@@H]2C(=O)O | 7.79% [at 53.7 µM] (inactive) | – |
| Cc1ncsc1CCO | -0.242% (inactive) | – |
| CCCCCCCCCCCCCCCCCC(=O)OCC(O)CO (stereo not given) | – | inactive |
| CC(C)NNC(=O)c1ccncc1 | 6.25% [at 53.7 µM] (inactive) | – |
| CCCCN(CCCC)CCCC | – | inactive |
| CCCCc1ccc(Cl)cc1 | 4.34% (inactive) | – |
| COc1cc(C(=O)OC(COCCC(C)C)CN2CCOCC2)cc(OC)c1OC (stereo not given) | -4.42% [at 53.7 µM] (inactive) | – |
| CNc1ccc([N+](=O)[O-])cc1 | 0.337% (inactive) | – |
